In PubChem BioAssay:
Calls of active or inactive are those of the source.

Columns and labels:
[1] = tested on: XIP peptide (Xip251-270) binding; assay: XIP fragment 251-270 binding compounds – biochemical, small-molecule microarray, fluorescence 635/667 nm, 0.1 µg/mL protein, primary screen (AID 1182); settings: fluorescent protein binding, 635 nm, higher = more signal, called active from +8 up or from −8 down
XIP peptide (Xip251-270) = assay: compounds binding XIP fragment 251-270 – biochemical, small-molecule microarray, fluorescence 635/667 nm, 0.5 µg/mL protein, primary screen (AID 1183); settings: fluorescence 635 nm, higher = more signal
[2] = blood-stage malaria parasite viability loss – strain 3D7, DAPI fluorescence, 100 nL, primary screen (AID 1184);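 note: parasites grown inside human red blood cells in medium with human serum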; settings: P. falciparum 3D7 growth, 3 d, higher = more signal
[3] = biological target: Homeobox protein Hox-A13 (Mus musculus) (UniProt Q62424); assay: disruptors of Hoxa13 oligonucleotide interaction – biochemical, fluorescence polarization, labeled oligonucleotide, primary screen (AID 1185); settings: Hoxa13:DNA binding, 15 min, higher = more signal, called active from +8 up or from −8 down
Chain of Homeobox protein Hox-A13 (Mus musculus) (Q62424 whole entry, looked up): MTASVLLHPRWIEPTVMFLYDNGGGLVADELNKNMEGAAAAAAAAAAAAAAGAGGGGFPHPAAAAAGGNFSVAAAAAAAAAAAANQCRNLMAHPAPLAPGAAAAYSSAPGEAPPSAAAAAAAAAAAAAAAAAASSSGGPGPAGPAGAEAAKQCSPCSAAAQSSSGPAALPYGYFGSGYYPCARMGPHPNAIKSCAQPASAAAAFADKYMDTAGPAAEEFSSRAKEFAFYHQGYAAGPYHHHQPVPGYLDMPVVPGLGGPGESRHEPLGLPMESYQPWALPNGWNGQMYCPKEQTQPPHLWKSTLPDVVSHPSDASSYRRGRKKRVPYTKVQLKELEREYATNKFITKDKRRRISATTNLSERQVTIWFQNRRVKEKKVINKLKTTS

| SMILES | composite z-score [1] | composite z-score (XIP peptide (Xip251-270)) | z-score [2] | z-score [3] |
| --- | --- | --- | --- | --- |
| C[C@@H]1CC[C@H]2C(=O)O[C@@H](COc3ccc(C(C)(C)C)cc3)CN2[C@@H]1c1ccc(Br)cc1 | 0.286 (inactive) | 0.0087 | 0.093 | 0.347 (inactive) |
| COC(=O)[C@@H]1CC[C@@H](C)[C@H](c2ccc(Br)cc2)N1 | -0.0456 (inactive) | 0.0425 | 0.303 | -1.98 (inactive) |
| COC(=O)CC=C[C@@H](C)[C@@H](C=NOCC[C@@H]1C=C[C@H](OC(C)=O)[C@@H](COC(C)=O)O1)OC | -0.198 (inactive) | 0.239 | 1.13 | -1.14 (inactive) |
| CCCNC(=O)OC[C@H]1O[C@H](CCON=C(C)CCC(=O)OC[C@H]2O[C@H](c3ccccc3)C=C[C@@H]2Oc2ccc(OC)cc2)C=C[C@@H]1Oc1ccc(OC)cc1 | 0.146 (inactive) | -0.138 | -0.935 | -2.1 (inactive) |
| CC(C)=CCCC(C)=CCON=C1C[C@@H](O)[C@@H](O)[C@@H]2[C@@H]3C(=O)N(c4cccc(Oc5ccccc5)c4)C(=O)[C@@H]3CC[C@@H]12 | 0.188 (inactive) | 0.352 | -1.58 | -3.76 (inactive) |
| CCOC(=O)[C@H](Cc1ccccc1)NC(=O)CCC1CC(OC(=O)NCc2cccc3ccccc23)CC2(CCCC(COC(=O)NCCC(C)C)O2)O1 (some centres undefined) | 0.646 (inactive) | 0.027 | 0.0857 | -5.99 (inactive) |
| CC(C)C[C@H](NC(=O)CCC1CC(OC(=O)NCc2cccc3ccccc23)CC2(CCCC(COC(=O)NCc3ccccc3)O2)O1)C(=O)NCC(c1ccccc1)c1ccccc1 (some centres undefined) | -0.284 (inactive) | 0.673 | -1.65 | -6.28 (inactive) |
| CCOC(=O)[C@H](CC(C)C)NC(=O)CCC1CC(OC(=O)NCc2cccc3ccccc23)CC2(CCCC(COC(=O)NCCOc3ccccc3)O2)O1 (some centres undefined) | 0.761 (inactive) | 0.471 | -1.81 | -3.36 (inactive) |
| CCOC(=O)[C@H](CC(C)C)NC(=O)CCC1CC(OC(=O)NCc2cccc3ccccc23)CC2(CCCC(COC(=O)NCc3cccc(C(F)(F)F)c3)O2)O1 (some centres undefined) | -0.364 (inactive) | -0.298 | 0.688 | -0.443 (inactive) |
| CC(C)(C)N1C(=O)[C@H]2[C@H]3[C@H](O)[C@H](O)CC(=NO[C@@H]4O[C@H](CO)[C@@H](O)[C@H](O)[C@H]4O)[C@H]3CC[C@H]2C1=O | 0.0127 (inactive) | 0.271 | -1.62 | -4.08 (inactive) |
| CC1O[C@H]2C3=C(C(=O)[C@@H]4O[C@@H]4[C@H]3O)[C@@H]1C1[C@@H](C)OC=C3[C@H](O)C4O[C@@H]4C(=NOCc4ccccc4)[C@]312 (some centres undefined) | -0.319 (inactive) | 0.563 | -0.352 | -1.93 (inactive) |
| O=C1[C@H]2[C@H]3[C@H](O)[C@H](O)CC(=NOCc4ccccc4)[C@H]3CC[C@H]2C(=O)N1Cc1ccc2c(c1)OCO2 | -0.4 (inactive) | -0.267 | -0.437 | -3.74 (inactive) |
| CCOC(=O)[C@H](CC(C)C)NC(=O)CCC1CC(OC(=O)NCc2ccc3c(c2)OCO3)CC2(CCCC(COC(=O)NCCCN3CCCC3=O)O2)O1 (some centres undefined) | -0.228 (inactive) | 0.6 | -1.61 | -5.69 (inactive) |
| CC(CCN1CCc2nc(-c3ccccc3)c(-c3ccccc3)cc2C1)=NOC[C@@H](O)[C@H]1O[C@@H]2OC(C)(C)O[C@@H]2[C@H]1O | 0.176 (inactive) | 0.528 | 0.688 | -5.63 (inactive) |
| CCOC(=O)NN=C1C[C@@H](O)[C@@H](O)[C@@H]2[C@@H]3C(=O)N(Cc4ccccc4)C(=O)[C@@H]3CC[C@H]12 | -0.405 (inactive) | 0.0213 | -0.179 | -1.48 (inactive) |
| CCN1C(=O)[C@H]2[C@H]3[C@H](O)[C@H](O)CC(=O)[C@H]3CC[C@H]2C1=O | 0.809 (inactive) | 0.453 | 1.05 | 0.0412 (inactive) |
| CCN1C(=O)[C@H]2[C@H]3[C@H](O)[C@H](O)CC(=NOC[C@H]4O[C@H](c5ccccc5)C=C[C@@H]4Oc4ccc(OC)cc4)[C@@H]3CC[C@H]2C1=O | 0.432 (inactive) | 0.704 | 0.188 | -10.8 (active) |
| COc1ccc(O[C@H]2C=C[C@@H](c3ccccc3)O[C@@H]2CON=C2[C@H]3CCn4c(=O)n(-c5ccccc5)c(=O)n4[C@H]3[C@H](O)[C@@H]3O[C@H]23)cc1 | -0.454 (inactive) | 0.742 | -0.725 | -4.59 (inactive) |
| O=c1n(Cc2cc3c(cc2Cl)OCO3)c(=O)n2n1CC[C@@H]1C(=NOC[C@@H](O)COCc3ccco3)[C@H]3O[C@H]3[C@@H](O)[C@@H]12 | -0.45 (inactive) | 0.108 | -0.181 | -0.786 (inactive) |
| CO[C@H]1COC(=O)[C@H](C)NC(=O)[C@@H](C)COC(=O)[C@H]2CCCN2C(=O)CC=C[C@H]1C | -0.077 (inactive) | -0.143 | 0.43 | 0.24 (inactive) |
| CO[C@H]1COC(=O)[C@H](C)NC(=O)CC=C[C@@H](C)[C@H](OC)COC(=O)[C@@H](OCc2ccccc2)C=C[C@@H]1C | -0.296 (inactive) | -0.54 | 0.112 | -0.22 (inactive) |
